Only some compounds are listed: those with a hit (about 3.9% of all), similar ones and a draw of the others.
AHR act: human AHR activation. P35869. AHR-responsive luciferase reporter cells, luminescence. activation, % at 5 µM. hit rate 2.5% among 320,000; in the data active = activation above about 47%;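 note: 0% = vehicle wells and 100% = reference agonist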
PLC-beta3 inh: PLC-beta3 (human) inhibition, primary screen; Q01970; Purified PLC-beta3, fluorogenic substrate, fluorescence; inhibition, % at 12.2 µM; hit rate 0.18% among 370,000; AID 720704; in the data active = inhibition above about 11%;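 note: 0% = median of compound wells on plate and 100% = full blocker control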
HIF act: HIF pathway transcriptional activation. U2OS HRE-luciferase reporter, luminescence; normalized: DMSO 0%, desferrioxamine 100%. activation, % at 7.5 µM (by protocol). hit rate 0.32% among 300,000;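 active = mean activation of at least 10% of the iron chelator positive control signal, with at least half of replicates also reaching 10%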
Yeast superoxide: yeast age-related superoxide inhibition as caloric restriction mimetic; S. cerevisiae aged cells, superoxide DHE fluorescence; hits give low values; superoxide response (% of plate mean), % at 10 µM; hit rate 0.18% among 330,000;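 active = superoxide response under a set limit, about three screen SD below normal, cut at about 65% in these data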;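 note: yeast aged for seven days with compound at 30 °C before DHE staining; 100% = average MFI of all compound-treated wells on the plate with controls excluded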
HGIII-sPLA2 inh: Blocks human group III sPLA2 activity; QFRET BODIPY PC-A2 liposome hydrolysis, fluorescence; inhibition, % at 12.2 µM; AID 743126; Q9NZ20; hit rate 0.56% among 370,000;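 active = inhibition above mean plus 3 SD of compounds lying within the high and low control bounds, cut at about 19% in these data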;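 note: 0% = median of test compound wells and 100% = no enzyme DMSO wells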
PLCg1 inh: blocks human PLC-gamma1 enzyme activity; hit rate 0.84% among 370,000; purified PLC-gamma1, fluorogenic substrate, fluorescence; inhibition, % at 12.2 µM; P19174; AID 720700; in the data active = inhibition above about 9.5%
* = called active by the depositor; . = no result shown.

SMILES	AHR act	PLC-beta3 inh	HIF act	Yeast superoxide	HGIII-sPLA2 inh	PLCg1 inh
O=C(Cc1c[nH]c2ccccc12)NCc1ccncc1	19	-5	1	106	4	0
O/N=C1/C2C3CC4C5C3C1C5C1(OCCO1)C42 (configuration not stated)	0	2	61*	118	5	3
Cc1nc2c(-c3ccc(Cl)cc3)cnn2c2c1CCC2	74*	-64	1	95	6	-49
CC(C)C[C@H]1CN(CCCC[C@H]2CNC(=O)C(=O)N2CC2CCCCC2)C(=O)C(=O)N1Cc1ccccc1	.	2	.	.	-3	1
O=[N+]([O-])c1ccccc1CSc1nc2ccccc2o1	48*	5	-5	103	11	5
CCOC(=O)Cn1cc(CN2CCS(=O)(=O)N(Cc3ccccc3)C(C(=O)OC)C2)nn1 (configuration not stated)	.	-2	.	.	6	-2
CCOC(=O)Cc1csc(SCC(=O)NC2CCCC2)n1	.	-6	.	.	-3	-2
Cc1ccc2nc(/C(C#N)=C/c3ccc(O)c(O)c3)[nH]c2c1	62*	-149	3	95	1	-122
Cc1ccc(Nc2nc(-c3sc(NC(=O)c4ccco4)nc3C)cs2)cc1	58*	-29	1	100	5	-20
CC(=O)Nc1ccc(C=NNc2ccc(S(=O)(=O)Nc3ccccc3C(=O)O)cc2[N+](=O)[O-])cc1	-2	2	.	97	-20	11*
CC(=O)N1CCOc2ccc(S(=O)(=O)NCCc3ccc(Cl)cc3)cc21	3	-2	0	86	-8	6
Cc1ccc(S(=O)(=O)N2CCCC2C(=O)N2CCN(c3ccccc3)CC2)cc1C (configuration not stated)	.	1	.	.	-4	0
CCN(CC)c1ccc(NC(=O)CSc2nc3ccccc3c(=O)[nH]2)cc1	63*	2	0	89	-13	-1
Cc1ccc(F)cc1C(=O)N1CCCCC1c1cc(C(=O)Nc2ccccc2)no1 (configuration not stated)	.	1	.	.	-4	-1
COC(=O)[C@]12C[C@H](CC(=O)NCc3cccc(C(F)(F)F)c3)C(=O)N(Cc3cccc4ccccc34)C1=C[C@H](C1CCCC1)O[C@@H]2C	.	3	.	.	-1	0
CCCNC(=O)c1cc(C2CCCN(C(=O)c3ccccc3)C2)on1 (configuration not stated)	.	2	.	.	10	7
COc1cccc(NC(=O)C(c2ccccc2)N2CCN(CC(=O)N3CCOCC3)CC2)c1 (configuration not stated)	18	-11	.	105	-2	-2
CCN1/C(=C/c2ccc3cc(C)ccc3[n+]2CC)Sc2ccccc21	-9	-44	26*	146	7	-56
COc1ccccc1NC(=O)c1cc([N+](=O)[O-])ccc1N1CCOCC1	60*	-4	0	109	2	3
Cn1c(=O)c(C(=O)Nc2ncccc2O)c(O)c2ccccc21	77*	-19	2	92	-11	-15
CCOc1ccc(/C=N/NC(=O)Nc2ccccc2)cc1	61*	-3	3	78	-8	-1
C=CCOc1ccc(/C=N/NC(=O)c2cc3c(OC)cc(OC)cc3[nH]2)cc1	68*	-370	-1	111	-31	-269
COCC(=O)N[C@@H]1C[C@@H]2O[C@H](CO)CC[C@@H]2O[C@@H]1CCc1ccc(-c2ccccc2)cc1	.	-3	.	.	-2	1
Cc1nn(CC(=O)Nc2ccccc2C(F)(F)F)c(=O)c2cccn12	7	-10	0	104	10	1
c1ccc(-c2noc(-c3cccnc3)n2)cc1	59*	4	1	123	-2	0
SMILES	AHR act	PLC-beta3 inh	HIF act	Yeast superoxide	HGIII-sPLA2 inh	PLCg1 inh
Cn1nc(C(F)(F)F)cc1C(=O)NC1CCCCCC1	-1	.	237*	86	.	.
O=C(O)c1cccc(N/N=C/c2cn(-c3ccccc3)nc2-c2cccs2)c1	54*	-36	4	93	-16	-18
CC(=O)N1CCC(N(CCCOC(C)C)C(=O)Nc2ccc(C)c(C)c2)CC1	0	0	0	87	-1	1
COc1ccccc1OCc1nnc(SCC(=O)NCc2ccco2)n1-c1ccccc1	3	0	423*	90	-4	-2
O=C(N/N=C/c1cc([N+](=O)[O-])ccc1Cl)c1cnccn1	25	3	1	98	4	0
C[C@@H]1CCCCCCCCC(=O)OCCN(C(=O)OC(C)(C)C)[C@H](C)CCCCCCCCC(=O)OCCN1C(=O)OC(C)(C)C	0	13*	.	114	17	7
CC(C)(C)c1csc(NC(=O)c2cccnc2)n1	.	-3	1	106	8	-3
CN(C)CCN(Cc1ccccc1)C(c1cc2ccccc2o1)c1nnnn1C(C)(C)C (configuration not stated)	.	4	.	.	-15	-1
O=C(O)c1ccc(S(=O)(=O)/N=C2\C=C(Nc3ccccc3F)C(=O)c3ccccc32)cc1	70*	0	-1	109	-2	20*
NC(=O)[C@@H]1CCCN1C(=O)[C@@H](Cc1ccccc1)NC(=O)[C@H]1O[C@@H](n2ccc(=O)[nH]c2=O)[C@H](O)[C@@H]1O	.	5	.	.	1	2
